Bioassay records deposited in PubChem by National Center for Advancing Translational Sciences (NCATS).
Pf Dd2 inh: qHTS Primary assay for Inhibitors of Plasmodium falciparum Dd2 growth in vitro; AID 1347417, 2020; Potency, µM (titrated, usually from 28.9 µM), without a hit: at the top dose activity, negative = inhibition, most hits filed as inhibitors; 120,000 compounds, 4.3% hits; P. falciparum Dd2 growth, SYBR Green, 72 h; active = well fitted inhibition curve with a large enough effect;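 note: plate controls were DMSO vehicle for no effect and reference drug for full effect; nearly all actives have a fitted effect of over 65% in size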
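Readout: SYBR Green fluorescence, 485 nm excitation, 535 nm emission, after ~16 h lysis at 37C. Before that, Dd2-infected red cells (2.5% hematocrit) grew 72 h with compound, 29 uM top final concentration.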
* marks the source's active call; other numbers are inactive results; i = inactive; ! = repeats disagree; [ ] = remark or other dose. The entries come from a sample that favours hits as a whole. Potency is the fitted concentration of half-maximal effect.

SMILES	Pf Dd2 inh
CCN1CCN(C(=O)C2CCCN(Cc3cccnc3)CCC(=O)NCC2)CC1 (stereo not given)	9.2%
CSc1cccc(NC(=O)Cn2c(N3CCCCC3)nc(C)c(C)c2=O)c1	i
Cc1[nH]cnc1CN1CCNc2cc(Nc3ccccc3)ncc2C1	7.7%[44.1 µM]
COc1cc(F)cc(-c2ncc3c(n2)OCCN(C)C3=O)c1	i
COc1cccc(-c2cc(CNC(=O)C(c3ccc(F)cc3)N(C)C)no2)c1 (stereo not given)	i
O=C(C1CCCN(c2cnn(Cc3ccccc3)c(=O)c2)C1)N1CCN(C2CCCCC2)CC1 (stereo not given)	-10.2%
CC(=O)c1cccc(NC(=O)Cn2c(-c3ccc(F)cc3)nc(C)c(CCO)c2=O)c1	-29.1%
OCC1(CN2CCCC2)CCN(Cc2ccc(Cl)cc2F)CC1	i
Cc1ccc2c(C(=O)NCc3ccc(F)cc3Cl)cc(NC(=O)C(C)C)cc2n1	-28.3%
COc1ccc(-c2noc(CN3CCN(c4ccccc4OC)CC3)n2)cc1OC	11.4%
CCC(=O)N1Cc2ccccc2CC2(CCCCN2CC2CCNC2)C1 (stereo not given)	-2.5%
Cc1ccc(-c2nnc(Nc3ccc(F)cc3)c3ccccc23)cc1S(=O)(=O)NC(C)C	11.2µM*
COc1ccc(C(=O)NC2CCN(c3cc(C(F)(F)F)nc(C)n3)CC2)c(C)c1	-2.9%
CCN1CCN(C2(C(=O)N3CCC(OC)CC3)Cc3ccccc3C2)CC1	i
COc1ccc(S(=O)(=O)N2CC[C@H]3NC(=O)N(c4ccc(Oc5ccccc5)cc4)C(=O)[C@H]32)cc1	-21.2%
Cc1cc(N2CCC(C)CC2)nc2ccc(NC(=O)Cc3ccccc3Br)cc12	-18.7%
O=C(NC[C@H]1OC[C@@H](NC2COC2)[C@@H]1O)c1ccncc1	22.8%[44.1 µM]
CC(C)NC(=O)N[C@H]1CCN2C(=O)c3cc(-c4ccsc4)ccc3NC(=O)[C@@H]2C1	12.6µM*
CN(C)C(=O)c1c(NC(=O)c2ccccc2F)sc2c1CCCC2	5.5%
COc1ccc(-c2ccc3nnc(CNC(=O)C(C)Oc4cccc(Cl)c4)n3n2)cc1 (stereo not given)	-24.9%
CCc1nc2c(c(-c3ccc(O)cc3)n1)CN(Cc1ccc(OC)cc1)CC2	-16.8%
CCOc1ccccc1C(=O)N1CCC(Cc2nc(-c3ccc(OC)cc3)no2)CC1	-21.0%
CN1c2cccnc2CN(Cc2ccco2)CC[C@H]1CO	-14.8%[44.1 µM]
O=C(c1cc(=O)[nH]c2cc(F)ccc12)N1CCCC(CCc2ccc(F)cc2)C1 (stereo not given)	-15.8%
COc1cccc(N2CCN(C(=O)c3cnn(C(C)(C)C)c3C3CCN(C(=O)OC(C)(C)C)CC3)CC2)c1	12.6µM*
SMILES	Pf Dd2 inh
COc1ccc(CNC(=O)[C@@H]2CCC[C@@H](NCc3c(C)noc3C)CN(C)C(=O)C2)cc1	i
O=C(NC1CCCCC1)NC1CCc2nnc(C3CC3)n2CC1 (stereo not given)	66.1%
Cc1cnc(CCNC(=O)c2n[nH]c3ccccc23)n1C1CCCC1	3.16µM*
CCOC(=O)N1CCc2c(sc3c2c(=O)n(Cc2ccccc2)c(=O)n3Cc2cccc(Cl)c2)C1	11.2µM*
CCN1CCN(CCNC(=O)C2CCN(C(=O)N3CC4CC(C3)[C@H]3CCCC(=O)N3C4)CC2)CC1 (stereo not given in full)	26.9%
CCC(NC(=O)c1ccc(C)c(NC(=O)C2CC2)c1)c1ncnn1CC (stereo not given)	8.9%
COc1cccc(/C=C/C(=O)Nc2ccc3nc(N4CCN(C)CC4)cc(C)c3c2)c1OC	1.26µM*
COc1cccc(CN2C(=O)OC3(CCN(C(=O)C4CCC4)CC3)C2(C)c2cccnc2)c1 (stereo not given)	i
CCc1cc(=O)n(CC(=O)N2CCN(c3ccccc3OC)CC2)c(-c2ccccc2)n1	-21.7%
NS(=O)(=O)c1ccc(NC(=O)CN2C(=O)COc3ccc(Cl)cc32)cc1	0.708µM*
O=C(NCc1cccc(F)c1)c1ccc2c(c1)CC(=O)N2Cc1ccccc1	i
O=C(c1ccc(Cl)cc1)N1CC2(CCN(Cc3c[nH]c4ccccc34)CC2)Cc2ccccc21	2.51µM*
Cc1c(C(=O)OC2CCCC2)[nH]c2c1C(=O)CC(c1ccc(C(C)(C)C)cc1)C2 (stereo not given)	-17.5%
O=C(O)CSc1c2c(nc3cc(C(=O)Nc4ccc(F)c(Cl)c4)ccc13)CCC2	-27.0%
O=C(O)c1ccc2nc(-c3cc4cc(F)ccc4oc3=O)[nH]c2c1	-1.3%
Cc1cc(-c2ccc(C)c(S(=O)(=O)NCc3cccc(Br)c3)c2)on1	19.5%
CCNC(=O)N[C@H]1CO[C@H]2[C@@H]1OC[C@@H]2Nc1nccc(-c2ccc(OC)cc2)n1	i
Cc1cccc(OCC(=O)NCc2ccc3c(c2)CCN3C(=O)c2ccccc2)c1	10µM*
CCN(CC)Cc1ccc2c(c1)CN(C(=O)c1ccsc1)CCO2	-24.0%
COc1ccc(N2C(=O)C3(CCCCC3)C2C(=O)NCCCN2CCCC2=O)cc1 (stereo not given)	-11.9%
